Efa HMGR inh: E. faecalis class II HMG-CoA reductase inhibition | purified E. faecalis HMGR, NADPH absorbance 340 nm kinetic | actives 0.41% (n = 190,000) | inhibition, % at 10 µM;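 active = inhibition above a set limit, the median over all tested compounds plus 3 SD, cut at about 9.5% in these data; inconclusive = no clear call, values can overlap the other calls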;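 also: enzyme runs in reverse so mevalonate oxidation gives rising NADPH absorbance; 0% = complete reaction with DMSO and 100% = background rate lacking mevalonate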
Ins promoter up: MIN6 insulin promoter up-regulation | MIN6 insulin promoter-GFP reporter, high-content imaging; hits give high values | z-score at 5 µM | actives 0.3% (n = 190,000) | AID 1625;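 active = z-score above 3 at 5 µM with at least 500 cells counted in the well; inconclusive = wells under 500 cells, flagged as cytotoxic or low count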
Insulin prom inh: TRM-6 insulin promoter activity inhibition. TRM-6 cells (human fetal islet line), insulin promoter-eGFP reporter, imaging; reporter expression induced with tamoxifen. actives 0.9% (n = 130,000). AID 1273. inhibition, % at 2 µM;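 active = inhibition above the mean plus 3 SD, with well images judged a real hit on visual review, cut at about 60% in these data, passing the limit was not always enough; inconclusive = inhibition over the cutoff but images rejected on review; inactive = inhibition not above the cutoff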
Autophagy mod: modulators of autophagy | calls only at 10 µM (by protocol) | actives 0.98% (n = 190,000) | MEF GFP-LC3 puncta imaging; test concentration mostly 10 µM;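 active = percentage of spot-positive cells more than 3 SD above its plate mean, without a fluorescence outlier flag or 80% toxicity; inconclusive = no clear call, values can overlap the other calls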;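 also: spot-positive cell cutoff set from DMSO-treated cells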
The depositor's hits bear a star; i = inactive; u = inconclusive; x = not tested or not shown; + = active, no number. Sampled rows, rich in hits. Any-hit rate of the full collection: about 1.9%.

SMILES	Efa HMGR inh	Ins promoter up	Insulin prom inh	Autophagy mod
O=C(Nc1nccs1)c1cn(-c2ccccc2)nc1-c1ccncc1	-2	-0.45	15	i
O=C(CN1C(=O)S/C(=C/c2cccnc2)C1=O)N1CCOCC1	-1	-0.03	71*	i
Cc1cccc(CN2CCN(Cc3ccc(-n4cccn4)cc3)CC2CCO)n1 (configuration not stated)	-3	0.03	x	i
Cc1nn(-c2ccccc2)c(Cl)c1/C=N/NC(=O)c1ccccc1F	x	-0.61	x	x
COc1ccc(C(=O)C(CN2CCOCC2)c2ccccc2)cc1 (configuration not stated)	3	-3.7	92*	i
COc1ccc(/C=N/NC(=O)C(C)Sc2ccccn2)cc1[N+](=O)[O-] (configuration not stated)	15*	-0.39	-22	i
CCN1C(=O)C(CC(=O)Nc2ccc(OC)cc2)N(Cc2ccco2)C1=S (configuration not stated)	1	0.65	11	i
CCCn1c(N)cc(=O)n(C)c1=O	-1	-0.11	x	i
COC(=O)Cc1cc(=O)n2[nH]cnc2n1	30*	1.6	30	i
CCc1ccc(NC(=O)C(CC)Sc2nc3cc4c(cc3c(=O)n2Cc2ccco2)OCO4)cc1 (configuration not stated)	-2	-0.47	23	+
CC(=O)NC1=NN(C(C)=O)C(c2ccc(C)cc2)S1 (configuration not stated)	-2	0.12	x	i
Cc1cccc(CN2CCN(Cc3cccc(-n4cccn4)c3)CC2CCO)n1 (configuration not stated)	-2	x	x	+
O=c1oc2c(CN3CCCCC3)c(O)ccc2cc1-c1nc2ccccc2[nH]1	x	3.57*	x	x
O=C(N/N=C/c1ccc([N+](=O)[O-])cc1)c1ccc(COc2ccccc2-c2ccccc2)cc1	-2	-1.5	x	i
CCCOc1ccc(C(=O)C(CN2CCCC2)c2ccccc2)cc1 (configuration not stated)	4	-3.5	u	i
CCOc1cc(NC(=O)c2cnccn2)c(OCC)cc1NC(=O)c1cccc(F)c1	-1	0.08	-19	+
CCOC(=O)N1CCC2(CC1)C(C#N)=C(N)Oc1n[nH]c(C)c12	10.0*	-0.48	47	i
CCOc1cc(NC(=O)c2ccccn2)c(OCC)cc1NC(=O)c1ccc(C)cc1	13*	0.16	0	i
CCCNC(=O)N1CCC(C(=O)c2ccc(Cl)cc2)CC1	-4	3.8*	29	i
COc1ccc(Cl)cc1N(CC(=O)NC(C(C)C)C(C)C)S(C)(=O)=O	1	0.08	-43	i
O=C(Nc1ccncc1)c1cn(-c2ccccc2)nc1-c1cccs1	13*	x	-4	i
CC(=O)N1CCC2(CC1)C(C#N)=C(N)Oc1n[nH]c(C(F)(F)F)c12	0	0.79	24	i
Cc1nc2sc(C(=O)OC(C)C)c(N)c2c(C)c1C	-2	-0.25	100*	i
CC1=NNC(=O)C1C(c1ccccc1)C(C#N)C#N (configuration not stated)	1	x	x	i
Cc1nc2sc(C(=O)c3ccccc3)c(N)c2c(C)c1C	-1	0.85	x	i
SMILES	Efa HMGR inh	Ins promoter up	Insulin prom inh	Autophagy mod
O=C(O)c1ccc(/C=N/NC(=O)c2ccc(Cl)cc2)cc1	x	-0.27	x	x
Cc1ccc(F)cc1NC(=O)c1cnccn1	3	-0.5	-29	i
CCOc1ccc(-c2nnn(CC(=O)N3CCCC(C)C3)n2)cc1 (configuration not stated)	12.9*	-0.05	x	i
CCCCOc1ccc(C(=O)C(CN2CCOCC2)c2ccccc2)cc1 (configuration not stated)	-7	x	78*	+
CC1Cc2ccccc2N1C(=O)CO/N=C/c1ccc(OC(F)F)cc1 (configuration not stated)	-3	-0.64	-7	i
CS(=O)(=O)CCC(C(=O)OCC(=O)c1ccc(Cl)cc1)N1C(=O)c2ccccc2C1=O (configuration not stated)	-1	0.21	x	i
CC1=NCCN1S(=O)(=O)c1ccccc1[N+](=O)[O-]	1	-0.17	57	i
Cc1[nH]nc2c1C1(CCC3(CC1)OCCO3)C(C#N)=C(N)O2	10*	x	21	i
O=C(c1ccc(Cl)cc1)c1oc2ccccc2c1CS(=O)(=O)c1ccccc1	-5	0.02	-22	i
CC(=O)NC1=NN(C(C)=O)C(c2ccc(F)cc2)S1 (configuration not stated)	0	-0.09	83*	i
CCOc1cc(NC(=O)C2CCCCC2)c(OCC)cc1NC(=O)c1ccccn1	-4	-0.42	-5	i
